# Measurements taken from PubChem BioAssay (NCATS).
# Inconclusive results are not listed. A call without a number means that no potency is given here. Active and inactive are the calls of the source. Calls come from the whole dose curve; as a rule, active = well fitted inhibition curve with a large enough effect; inconclusive = small, poorly fitted or top-dose-only effect; inactive = flat fitted curve, though single readings scatter.
# Molecular target: Aldehyde dehydrogenase, mitochondrial (Homo sapiens) (UniProt P05091)
# Assay: qHTS for Inhibitors of the Aldehyde Dehydrogenase Family (ALDH2) Primary screen (AID 2061308); note: nearly all actives have a fitted effect of over 55% in size
# Details: ALDH2 enzyme inhibition qHTS, 1536-well; series mostly up to 56 µM
row,SMILES,Potency
1,CC(=O)Nc1ncc(S(=O)(=O)Nc2cnccc2C(=O)Nc2nc(-c3ccccc3)cs2)s1,inactive
2,c1ccc(CNc2ccc(N3CCOCC3)cc2)cc1,inactive
3,CN1CCN(c2cccc(Nc3nn4c(=O)c5ccc(N(C)C)cc5nc4s3)c2)CC1,inactive
4,Cc1cc(-c2nnc3n2CCCCC3)c(C)n1-c1ccc([N+](=O)[O-])cc1,inactive
5,Cn1nnnc1Sc1ncnc2scc(-c3cccc4ccccc34)c12,inactive
6,Cc1ccc(S(=O)(=O)Nc2cccc(C(=O)Nc3nc(-c4ccc(Cl)cc4)cs3)c2)cc1,inactive
7,COc1ccc(CN(Cc2ccccc2)C(=O)c2ccccc2)cc1COc1ccc(NC(C)=O)cc1,inactive
8,O=S1(=O)N=C(OCc2ccccc2)c2ccccc21,inactive
9,CC(C)(C)OC(=O)N1CCN(c2ccc(NCc3ccc(-c4ccc(C#N)cc4)nc3)cc2)CC1,inactive
10,COc1ccc(C2Nc3ccccc3C(=O)N2Cc2ccccc2)cc1COc1c(C)cc(NC(C)=O)cc1C (stereo unspecified),inactive
11,Cc1cc(C)nc(NC(=S)N2CCN(c3cc(C(F)(F)F)nc4ccccc34)CC2)c1,inactive
12,NC(=O)c1cccc(C[C@H](C(=O)O)N2C(=O)c3ccc(C(=O)O)cc3C2=O)c1,inactive
13,Cc1ccc(S(=O)(=O)Nc2ccc(Cl)cc2C(=O)Nc2nc(-c3ccccc3)cs2)cc1,inactive
14,O=C(Nc1ccc2ccccc2c1)Nc1nnc(-c2ccc(Cl)cc2Cl)s1,inactive
15,COc1ccc(C(=O)Oc2ccc(-c3nc4ccccc4[nH]3)cc2)cc1OC,inactive
16,CCOc1ccc(CCNC(=O)c2cc3sccc3n2Cc2ccccc2)cc1OCC,inactive
